Source: PubChem (several laboratories)
Shown are actives, neighbours in structure and some others; about 4% of the full set was active somewhere.
RecA intein inh – blocks M. tuberculosis RecA intein splicing; 0.75% of 290,000 active; AID 2221; P9WHJ3; cell-free RecA intein splicing, fluorescence; inhibition, % (test concentration not listed); in the data active means inhibition above about 30%
Mtb FBA inh – inhibitors of M. tuberculosis fructose-bisphosphate aldolase; P9WQA3; purified M. tuberculosis FBA, fluorescence read-out; inhibition, % at 1 µM; 2.3% of 360,000 active; in the data active means inhibition above about 27%
Target sequence (P9WQA3 whole entry, looked up): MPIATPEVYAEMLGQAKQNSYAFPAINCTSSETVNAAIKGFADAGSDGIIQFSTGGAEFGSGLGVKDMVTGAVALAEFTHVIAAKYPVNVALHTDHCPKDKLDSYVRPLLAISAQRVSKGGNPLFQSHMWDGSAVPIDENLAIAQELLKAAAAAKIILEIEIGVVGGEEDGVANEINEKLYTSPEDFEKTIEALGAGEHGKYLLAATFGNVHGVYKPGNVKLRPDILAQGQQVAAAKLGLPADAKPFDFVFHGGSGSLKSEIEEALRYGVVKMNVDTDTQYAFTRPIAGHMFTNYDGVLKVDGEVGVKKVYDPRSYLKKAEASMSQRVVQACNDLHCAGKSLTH
Mtb bLac sens – beta-lactam sensitization of Mtb H37Rv | 0.27% of 330,000 active | inhibition, % at 25 µM | M. tuberculosis H37Rv growth with meropenem, percent inhibition | AID 434955;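 further: growth measured after seven days incubation then overnight dye step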
GDH-TPI counter-1 – counter-screen for M. tuberculosis FBA inhibitors: GDH-TPI coupled enzymes; AID 588335; inhibition, % at 4.8 µM; 1.2% of 360,000 active; GDH-TPI coupled enzyme counterscreen, NADH absorbance; in the data active means inhibition above about 30%
Rv3671c inh – inhibitors of M. tuberculosis serine protease Rv3671c. inhibition, % at 5.96 µM. 0.048% of 320,000 active. P9WHR9. AID 2606; in the data active means inhibition above about 38%;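 further: extracellular domain of Rv3671c used as enzyme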
Target sequence (P9WHR9 whole entry, looked up, the tested form may be a part): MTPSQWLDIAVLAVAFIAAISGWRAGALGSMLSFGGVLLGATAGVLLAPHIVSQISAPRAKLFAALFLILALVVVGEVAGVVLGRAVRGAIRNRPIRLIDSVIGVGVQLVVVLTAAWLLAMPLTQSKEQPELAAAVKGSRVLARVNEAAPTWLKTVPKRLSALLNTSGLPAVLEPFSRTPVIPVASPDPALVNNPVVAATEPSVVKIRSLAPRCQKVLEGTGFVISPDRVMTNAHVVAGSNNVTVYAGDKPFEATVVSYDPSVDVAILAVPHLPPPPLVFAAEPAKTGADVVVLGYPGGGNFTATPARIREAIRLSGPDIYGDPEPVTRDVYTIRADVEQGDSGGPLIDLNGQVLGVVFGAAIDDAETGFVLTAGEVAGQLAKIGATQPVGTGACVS
Mtb UGM inh – Mtb UDP-galactopyranose mutase inhibition; P9WIQ1; purified UGM, fluorescence polarization probe displacement; inhibition, % at 10 µM; 0.06% of 320,000 active; AID 504406; in the data active means inhibition above about 10%, passing the limit was not always enough
Mtb FBA confirm – Mtb FBA inhibition, confirmed | 78% of 5,600 active | AID 651616 | inhibition, % at 1 µM | shares compounds with Mtb FBA inh | purified M. tuberculosis FBA, fluorescence read-out; in the data active means inhibition above about 27%
GDH-TPI counter-2 – counter-screen for M. tuberculosis FBA inhibitors: GDH-TPI coupled enzyme inhibition. shares compounds with Mtb FBA inh. GDH-TPI coupled enzyme counterscreen, fluorescence. inhibition, % at 1 µM. 81% of 5,600 active; in the data active means inhibition above about 10%
GDH-TPI dose – GDH-TPI dose response counter-screen for Mtb FBA; shares compounds with Mtb FBA inh; GDH-TPI coupled enzyme assay, fluorescence, artifact counterscreen; IC50, µM; 79% of 170 active; AID 652145
Large screens that a line does not name were inactive (follow-up assays come after a bar, where shown). Unless noted, how the calls were made is not given here.

CC12CCC(=O)N1c1c(sc3nc(N4CCOCC4)c4c(c13)CCCC4)C(=O)N2 (centres undefined)	Mtb FBA inh 63 | Mtb FBA confirm 122 | GDH-TPI counter-2 113
Cn1c(SCC(=O)NN2C(=O)NC(C)(c3ccccc3)C2=O)nnc1-c1ccncc1 (centres undefined)	none (no result: RecA intein inh)
CC1CCCCC1NC(=O)CCS(=O)(=O)c1cc2c(cc1Cl)NC(=O)CO2 (centres undefined)	none
N#Cc1cc(-c2cccc(Cl)c2)c[nH]c1=O	Mtb FBA inh 46.0 | Mtb FBA confirm inactive | GDH-TPI counter-2 inactive | GDH-TPI dose 4.11
COc1ccc(OC(C)c2ccc(C#N)c(=O)[nH]2)cc1 (centres undefined)	none
Cc1cc(C)n2nc(NCc3cccc(Br)c3)nc2n1	Mtb FBA inh 58 | Mtb FBA confirm 70 | GDH-TPI counter-2 52
CCOc1ccc(CCNC(=O)COC(=O)c2ccc[nH]c2=O)cc1OCC	none (no result: RecA intein inh)
COc1ccc(CN2C(=O)C(CC(=O)NC3CCCC3)CC(C(=O)N3CCOCC3)=C2C)cc1 (centres undefined)	none (no result: RecA intein inh, Mtb bLac sens, GDH-TPI counter-1, Rv3671c inh, Mtb UGM inh)
COc1ccc2cc(C(N)=O)c(=Nc3ccc(C)cc3)oc2c1	Mtb FBA inh 35 | GDH-TPI counter-2 active
Cc1c(C)c2ccc(OCC(=O)N[C@@H](Cc3ccccc3)C(=O)O)cc2oc1=O	Mtb FBA inh 77.3 | Mtb FBA confirm 94.7 | GDH-TPI counter-2 80.8
CCOC(=O)c1ccc(Oc2coc3cc(O)ccc3c2=O)cc1	Mtb FBA inh 27.9 | Mtb FBA confirm 160.8 | GDH-TPI counter-2 122.8
CC(C)Oc1ccc(CNC(=O)C2CCCN(S(=O)(=O)N3CCOCC3)C2)cc1 (centres undefined)	none
COc1cc(C#Cc2c(-c3ccccc3)n(C)c3ccccc23)cc(OC)c1	Mtb FBA inh 38.2 | Mtb FBA confirm inactive | GDH-TPI counter-2 inactive
N#CCC(=O)Nc1ccc(C(=O)N2CCN(c3ccccn3)CC2)cc1	none
ClC1=CN(C2=NCCC2)CC1	none (no result: RecA intein inh, Mtb bLac sens, GDH-TPI counter-1, Rv3671c inh, Mtb UGM inh)
CC(C)OC(=O)c1c(N)n(Cc2ccco2)c2nc3ccccc3nc12	Mtb FBA inh 43.5 | Mtb FBA confirm 130.8 | GDH-TPI counter-2 97.5
Cc1nnsc1-c1nc2ccccc2[nH]1	Mtb FBA inh 81.3 | Mtb FBA confirm inactive | GDH-TPI counter-2 inactive
COCc1cc(=O)n2[nH]c(-c3cccs3)cc2n1	Mtb FBA inh 30.1 | Mtb FBA confirm 64.9 | GDH-TPI counter-2 65.8
CCOc1ccccc1Oc1coc2cc(O)ccc2c1=O	Mtb FBA inh 52.6 | Mtb FBA confirm 40.6 | GDH-TPI counter-2 26.2
COc1ccc(-c2nc(-c3ccccc3)c(-c3cccs3)[nH]2)cc1OC	Mtb FBA inh 49 | Mtb FBA confirm inactive | GDH-TPI counter-2 inactive
Cc1nc(Cc2nnc(SCC(=O)N3c4ccccc4NC(=O)C3(C)C)o2)cs1	none (no result: RecA intein inh, Mtb bLac sens, Rv3671c inh, Mtb UGM inh)
COc1ccc(N2CCN(c3oc(-c4ccc(OC)c(OC)c4)nc3C#N)CC2)cc1	none
Cc1onc(-c2ccccc2Cl)c1C(=O)Nc1nnc(-c2ccc(Br)cc2)s1	Mtb FBA inh 92, GDH-TPI counter-1 37 | Mtb FBA confirm 119 | GDH-TPI counter-2 99
Nc1c(S(=O)(=O)c2cc(Cl)ccc2Cl)c2nc3ccccc3nc2n1CCN1CCOCC1	none
Cc1ccnc(SCc2cn3c(C)cc(C)nc3n2)n1	Mtb FBA inh 99.7 | Mtb FBA confirm 45.7 | GDH-TPI counter-2 48.1
O=C1[C@@H](Oc2ccccc2)[C@@H](c2cccnc2)N1c1ccccc1	none (no result: RecA intein inh, Mtb bLac sens, Rv3671c inh, Mtb UGM inh)
CC(=O)Nc1ccc(S(=O)(=O)c2c(N)n(CCN3CCOCC3)c3nc4ccccc4nc23)cc1	Mtb FBA inh 60 | Mtb FBA confirm 170 | GDH-TPI counter-2 129
CS(=O)(=O)c1cccc(C(=O)Nc2ccccc2Cc2ccccc2)c1	Mtb FBA inh 58 | Mtb FBA confirm 48 | GDH-TPI counter-2 inactive
NC(Cc1ccc(Cl)cc1)c1csc(Nc2ccc(C(=O)NCCCO)cn2)n1 (centres undefined)	none (no result: RecA intein inh, Mtb bLac sens, Rv3671c inh, Mtb UGM inh)
CS(=O)(=O)Nc1ccc(C2=NN(C(=O)c3ccccc3)C(c3cccs3)C2)cc1 (centres undefined)	none
COc1ccc2[nH]c(C(=O)NCc3ccc4c(c3)OCO4)cc2c1	Mtb FBA inh 39 | Mtb FBA confirm inactive | GDH-TPI counter-2 inactive
Cc1cc2oc(=O)cc(COC(=O)c3n[nH]c4ccccc34)c2cc1C	none
Cc1nc2c(c(=O)c3ccccc3n2C)c(=O)n1C1CCCCCC1	Mtb FBA inh 37 | Mtb FBA confirm 45 | GDH-TPI counter-2 46
Cc1cc(N)c2ccccc2n1	none
CCOC(=O)CNC(=O)Nc1nnc(-c2ccc(OCC)cc2)o1	Mtb FBA inh 63.1 | Mtb FBA confirm inactive | GDH-TPI counter-2 inactive
CCOc1c2ccc(C(=O)NCc3ccc(C(F)(F)F)cc3C(F)(F)F)cc2nn1C	Mtb FBA inh 60 | Mtb FBA confirm 127 | GDH-TPI counter-2 104
O=C(NCC1CCCO1)c1cc2c(=O)[nH]c3ccccc3c2s1 (centres undefined)	Mtb FBA inh 35.0 | Mtb FBA confirm 53.0 | GDH-TPI counter-2 55.1
Cc1ccsc1-c1nc(-c2ccccc2)c(-c2ccccc2)[nH]1	Mtb FBA inh 29 | Mtb FBA confirm 91 | GDH-TPI counter-2 74
CCCCc1nnc(NC(=O)c2ccc(N3CCCC3=O)cc2)s1	none
Cc1c2c(nc3c(C(=O)NC4CC4)cnn13)CCCC2	none (no result: Mtb UGM inh)
CCOC(=O)c1c(NC(=O)COC(=O)c2nccnc2N)sc2c1CCC2	Mtb FBA inh 45 (no result: RecA intein inh) | Mtb FBA confirm 124 | GDH-TPI counter-2 93
Cc1ccc(S(=O)(=O)N(C)c2ccc(OC(=O)c3cccs3)cc2)cc1C	none (no result: RecA intein inh)
Cc1ccc(NC(=O)CSC(C)C(=O)OCc2cc(=O)oc3cc(O)ccc23)cc1 (centres undefined)	Mtb FBA inh 41.3 (no result: RecA intein inh, Mtb bLac sens, Rv3671c inh, Mtb UGM inh) | Mtb FBA confirm active | GDH-TPI counter-2 active
CSc1nc(NCc2ccccc2)c2c3c(sc2n1)CN(C)CC3	Mtb FBA inh 72 | Mtb FBA confirm 140 | GDH-TPI counter-2 84
Cc1cc(=O)oc2cc(OCC(=O)Nc3ccc(CN4CCOCC4)cc3)ccc12	none
COc1ccc(C2Nc3ccccc3C(=O)N2Cc2ccccc2)cc1 (centres undefined)	Mtb FBA inh 39.1 (no result: RecA intein inh) | Mtb FBA confirm 166.8 | GDH-TPI counter-2 135.2
Cc1cc(NCCO)c2ccccc2n1	none
O=C(COC(=O)C1CC1)Nc1ccc(Cl)cc1Cl	none (no result: RecA intein inh)
COC(=O)c1cccc(NC(=O)c2cnoc2C)c1	Mtb FBA inh 30.8 | Mtb FBA confirm 94.8 | GDH-TPI counter-2 73.5
Cc1cc(C)n(-c2ccc(C(=O)OC(C)C(=O)Nc3ccc(C(N)=O)cc3)cc2)n1 (centres undefined)	none (no result: RecA intein inh, Mtb bLac sens, Rv3671c inh, Mtb UGM inh)
COc1ccc(-c2nc(-c3cccs3)c(-c3cccs3)[nH]2)cc1OC	none
Cn1cccc1/C=N/NC(=O)CNc1ccc2ccccc2c1	none
